High-throughput results (PubChem)
In the library only some 1.3% were active in any assay of this set; here they are far more common.
F-actin modifier: alters cytoskeleton assembly in HUVEC cells; 0.18% of 91,000 active; HUVEC TNFa F-actin phalloidin imaging, high content; inhibition, % at 2 µM; AID 836;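 active means inhibition above the batch mean plus 3 SD and confirmed as a hit by visual image inspection, cut at about 30% in these data, passing the limit was not always enough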
S1P2 ag: agonists of human S1P2 receptor; activation, % at 4.5 µM; AID 729; S1P2-expressing cell line, agonist reporter read-out; 0.46% of 97,000 active; in the data active means activation above about 16%
Target sequence (O95136 whole entry, looked up): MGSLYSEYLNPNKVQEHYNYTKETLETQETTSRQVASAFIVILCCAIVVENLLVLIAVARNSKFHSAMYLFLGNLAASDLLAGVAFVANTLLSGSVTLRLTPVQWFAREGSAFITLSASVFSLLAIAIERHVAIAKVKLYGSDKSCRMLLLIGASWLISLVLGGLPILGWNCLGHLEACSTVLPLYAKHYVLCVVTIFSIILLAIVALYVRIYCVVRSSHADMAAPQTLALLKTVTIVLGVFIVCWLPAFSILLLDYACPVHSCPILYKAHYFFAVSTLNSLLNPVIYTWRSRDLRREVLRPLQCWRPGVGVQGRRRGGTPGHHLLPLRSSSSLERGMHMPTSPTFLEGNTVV
GALR2 ag: GALR2 (human) receptor agonism. GALR2-expressing cells, agonist activation read-out. activation, % (concentration not given with the values). 0.48% of 140,000 active. AID 803; in the data active means activation above about 5%, passing the limit was not always enough
Target sequence (O43603 whole entry, looked up): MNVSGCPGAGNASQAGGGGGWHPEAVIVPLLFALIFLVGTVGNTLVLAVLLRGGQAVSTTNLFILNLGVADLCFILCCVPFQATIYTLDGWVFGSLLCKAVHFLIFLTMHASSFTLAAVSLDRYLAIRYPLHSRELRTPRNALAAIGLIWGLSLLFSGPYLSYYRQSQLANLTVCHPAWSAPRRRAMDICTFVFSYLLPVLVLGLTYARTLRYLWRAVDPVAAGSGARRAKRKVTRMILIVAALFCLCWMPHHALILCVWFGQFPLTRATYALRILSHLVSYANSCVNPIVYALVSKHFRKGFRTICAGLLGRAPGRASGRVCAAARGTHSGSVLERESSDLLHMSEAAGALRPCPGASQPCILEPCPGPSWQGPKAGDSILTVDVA
S1P2 blocker: blocks the human S1P2 receptor | inhibition, % at 5 µM | 0.21% of 97,000 active | AID 736 | cell-based S1P2 antagonist assay, inhibition at 5 uM; in the data active means inhibition above about 45%;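 further: CRE beta-lactamase reporter cells expressing human S1P2 stimulated with S1P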
GALR2 blocker: GALR2 (human) receptor antagonism; GALR2-expressing cells, antagonist mode; inhibition, % at 4 µM; 0.39% of 140,000 active; AID 828; in the data active means inhibition above about 27%;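 further: cells stimulated with galanin 1-16 at roughly its EC80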
Large screens that a line does not name were inactive.

CC(C)c1ccc(OCC(=O)N(Cc2ccccc2)c2ccccn2)cc1	none (no result: F-actin modifier, S1P2 ag, S1P2 blocker)
COc1ccc(OC)c(C2=Nn3c(nnc3-c3cc(OC)c(OC)c(OC)c3)SC2)c1	S1P2 ag 40
CCn1c2ccccc2c2cc(CN3CCN(S(=O)(=O)Cc4ccccc4)CC3)ccc21	none (no result: F-actin modifier, S1P2 ag, S1P2 blocker)
Cc1ccc(CSc2nnc(-c3ccco3)n2N)cc1	S1P2 ag 26 (no result: F-actin modifier)
COC(=O)/C(=C/Nc1ccccc1)[N+](=O)[O-]	none
Cc1ccccc1-n1c(SCc2cc(=O)n3ccccc3n2)nc2[nH]ncc2c1=O	S1P2 ag 24
N=c1c(-c2nc3ccccc3[nH]2)cc(C(=O)c2cccs2)nn1-c1ccccc1	S1P2 ag 22
CCOc1cc2c(C#N)c(N3CCCCC3)nc(N)c2c(N)n1	none (no result: F-actin modifier)
O=C1c2cccc3c([N+](=O)[O-])ccc(c23)C(=O)N1c1ccc(Cl)cn1	S1P2 blocker 71
Cc1ccc(-c2nnc3c4ccccc4c(C)nn23)cc1S(=O)(=O)N1CCN(CCO)CC1	S1P2 ag 17
O=[N+]([O-])c1cccc(-c2nc(-c3ccncc3)no2)c1	S1P2 ag 36
COc1cc2nc(SCc3ccc(C(F)(F)F)cc3)n(Cc3cccs3)c(=N)c2cc1OC	S1P2 ag 16
CC(C)(C)OC(=O)N[C@@H](Cc1ccccc1)c1nnc(S(=O)(=O)Cc2ccccc2)o1	GALR2 blocker 35
Cc1c(Cc2ccccc2)c(=O)oc2c(CN(C)C)c(O)c(Cl)cc12	GALR2 ag 8.3 (no result: F-actin modifier, S1P2 ag, S1P2 blocker)
CC(C)n1c(=NC(=O)c2ccco2)c(C#N)cc2c(=O)n3ccccc3cc21	GALR2 ag 6.3 (no result: F-actin modifier, S1P2 ag, S1P2 blocker)
CSc1nc(N(C)C)nc(N2CC(=O)N(CCNS(=O)(=O)c3ccc(C)cc3)C2=N)n1	none (no result: F-actin modifier, S1P2 ag, S1P2 blocker)
COc1cc(-c2nnc3n2N=C(c2ccccc2)CS3)cc(OC)c1OC	S1P2 ag 34
CCn1c(SCC(=O)Nc2cc(C)on2)nnc1-c1ccccc1	F-actin modifier 37
COc1cccc(C(C#N)N2CCCCC2)c1O (stereo unspecified)	F-actin modifier 48
CCCCC1NC(=S)N(C2CCCCC2)C1=O (stereo unspecified)	GALR2 ag 7.1 (no result: F-actin modifier, S1P2 ag, S1P2 blocker)
c1ccc(NCc2cccnc2)cc1	none
CCc1cc(=O)oc2cc(OCC(=O)O)c(Cl)cc12	S1P2 ag 21
CC(Sc1nnnn1-c1ccc(Cl)cc1)C(=O)NCC(=O)Nc1ccc(F)c(F)c1F (stereo unspecified)	none (no result: F-actin modifier, S1P2 ag, S1P2 blocker)
CCOC(=O)c1sc2nccc(N(C)C)c2c1N=CNOCc1c(F)cccc1Cl	S1P2 ag 33
O=C(CCC(=O)N1CCc2ccccc21)Nc1ccccc1	S1P2 ag 58
COc1ccc(OC)c(C(=O)c2coc3ccc(O)cc23)c1	F-actin modifier 61
CCOc1cccc2sc(Nc3nc4ccc(NC(C)=O)cc4s3)nc12	GALR2 ag 8.1 (no result: F-actin modifier, S1P2 ag, S1P2 blocker)
COc1ccc(-c2nn3c(-c4ccccc4)nnc3s2)cc1	none
COc1ccc(-c2nc(-c3ccncc3)no2)cc1OC	none (no result: F-actin modifier, S1P2 ag, S1P2 blocker)
O=C(O)c1cc([N+](=O)[O-])c(N2CCCC2)c([N+](=O)[O-])c1	none (no result: F-actin modifier, S1P2 ag, S1P2 blocker)
Cc1ccc(S(=O)(=O)Nc2cc(-c3nn(C)c(=O)c4ccccc34)ccc2N2CCOCC2)cc1	S1P2 ag 17
O=C1c2cccc3c(N4CCCCC4)ccc(c23)C(=O)N1c1ccccn1	none
Cc1ccc(C(c2nnnn2C2CCCC2)N2c3ccccc3CC2C)cc1 (stereo unspecified)	none (no result: F-actin modifier, S1P2 ag, S1P2 blocker)
Cc1cc(C)n(-c2nc(NCC(C)O)c3c4c(sc3n2)CCCC4)n1 (stereo unspecified)	GALR2 ag 8.8
Cc1ccc(-c2nn3c(C)nnc3s2)cc1NC(=O)c1ccc(-c2ccc(Cl)cc2Cl)o1	GALR2 ag 6.8 (no result: F-actin modifier, S1P2 ag, S1P2 blocker)
COc1ccccc1C1CN(c2ccc(F)cc2F)N=C1c1cccs1 (stereo unspecified)	S1P2 ag 17, GALR2 ag 37
CCc1ccc2[nH]c(=O)c(CN(Cc3ccc4c(c3)OCO4)Cc3nnnn3C3CCCC3)cc2c1	S1P2 ag 24
CCOc1ccc(OCC)c(NC(=O)CSc2nc3c(c(=O)n(C)c(=O)n3C)n2C(C)C)c1	S1P2 ag 26
Cn1c(N)c(C(=O)COC(=O)CNS(=O)(=O)c2cccc(Cl)c2)c(=O)n(C)c1=O	none (no result: F-actin modifier, S1P2 ag, S1P2 blocker)
COc1ccc(C(=O)N=C2CCC(C#N)=C3c4cc(OC)c(OC)cc4CCN23)cc1	none (no result: F-actin modifier, S1P2 ag, S1P2 blocker)
COc1cccc(/C=N/Nc2snc(SC)c2C#N)c1	none
Cc1nn(C)c(C)c1S(=O)(=O)N(CC(=O)NCc1cccs1)c1ccc(C(C)C)cc1	none (no result: F-actin modifier, S1P2 ag, S1P2 blocker)
Cc1ccc(S(=O)(=O)c2c(N)n(/N=C/c3ccco3)c3nc4ccccc4nc23)cc1	none
Cc1nc2ccccn2c1C(=O)NN=C1C2CC3CC(C2)CC1C3	none (no result: F-actin modifier, S1P2 ag, S1P2 blocker)
O=C1c2cccc3c(N4CCCCC4)ccc(c23)C(=O)N1c1ccc(Cl)cn1	S1P2 blocker 51
COc1ccc2c(c1)c1nnc(SCC(=O)N3C(C)CCCC3C)nc1n2C (stereo unspecified)	S1P2 ag 19
Cc1cc(C)n(-c2nc(NCC(C)O)c3c4c(sc3n2)COC(C)(C)C4)n1 (stereo unspecified)	none
COc1cc2c(cc1OC)C1=C(C#N)CN(C3CCCCC3)CN1CC2	S1P2 ag 20
CC(C)(C)OC(=O)N[C@@H](Cc1ccccc1)c1nnc(SCC(=O)O)o1	none
C/C(N)=C(/C#N)C(=O)CSc1nc2ccccc2c(=O)n1CCCOC(C)C	GALR2 ag 5.6 (no result: F-actin modifier, S1P2 ag, S1P2 blocker)
COc1ccc(CC(=O)Nc2cccc(-c3nnc(-c4ccccc4)o3)c2)cc1OC	S1P2 blocker 56
Cc1cc(N2CCN(c3nc4ccccc4s3)CC2)n2ncnc2n1	S1P2 blocker 51
NC(=O)C1(N2CCCCC2)CCN(C(=S)Nc2cccc(Cl)c2)CC1	none (no result: F-actin modifier, S1P2 ag, S1P2 blocker)
CCn1cc(C(=O)Nc2ccc(OC)c(S(=O)(=O)N3CCCCC3)c2)c(=O)c2ccc(C)nc21	none (no result: F-actin modifier, S1P2 ag, S1P2 blocker)
Cc1ccc2[nH]c(=O)c(CNS(=O)(=O)c3ccccc3)c(-c3ccccc3)c2c1	none (no result: F-actin modifier, S1P2 ag, S1P2 blocker)
O=C(CSc1ncc(-c2ccccc2)n1CC1CCCO1)N1CCCCC1 (stereo unspecified)	none (no result: F-actin modifier, S1P2 ag, S1P2 blocker)
Cc1c(NC(=O)c2cc(-n3cnnc3)ccc2Cl)cccc1-c1nc2ccccc2o1	S1P2 blocker 56
Cc1c(Cl)cnc(NC(=O)CSc2nncs2)c1Cl	none (no result: F-actin modifier, S1P2 ag, S1P2 blocker)
CC(NC(=O)C1CCCN(C(=O)N(C)C)C1)c1ccccc1 (stereo unspecified)	none
Cc1cc(C)cc(-n2nnnc2SCC(=O)Nc2nc(-c3ccc(Cl)cc3)cs2)c1	F-actin modifier 45
CCN(CC(=O)NC1CCS(=O)(=O)C1)S(=O)(=O)c1ccc(C)cc1C (stereo unspecified)	none (no result: F-actin modifier, S1P2 ag, S1P2 blocker)
COc1cc(OC)c2c(c1)C(=O)OC2	none (no result: F-actin modifier, S1P2 ag, S1P2 blocker)
O=C(c1ccncc1)N(c1ccc2oc3c(c2c1)CCCC3)S(=O)(=O)c1ccc(F)cc1	none (no result: F-actin modifier, S1P2 ag, S1P2 blocker)
COc1ccc(C2NC(=S)N3C(c4ccc(OC)cc4)NC(=S)N23)cc1 (stereo unspecified)	none
COc1ccc(CC(=O)Nc2cccc(-c3nnc(-c4cccc(C)c4)o3)c2)cc1OC	GALR2 blocker 28 (no result: F-actin modifier, S1P2 ag, S1P2 blocker)
CCCCCCCCCn1c2c(c(=N)c3c1CCC3)CCC2	S1P2 blocker 79
COc1ccc(C(=O)Nc2ccc(/C(C)=N/NC(=O)c3ccccc3O)cc2)cc1OC	none (no result: F-actin modifier, S1P2 ag, S1P2 blocker)
COC(=O)C1=C(C)Nc2nc(SCc3ccccc3)[nH]c(=O)c2C1c1cccs1 (stereo unspecified)	none (no result: F-actin modifier, S1P2 ag, S1P2 blocker)
N#Cc1c(-c2ccccc2)ccnc1Oc1ccccc1	none
CC(=O)Nc1ccc(NC(=O)/C(Cl)=C/c2ccccc2)cc1	S1P2 ag 35
Cc1csc(SCC(=O)Nc2sc3c(c2C#N)CCC3)n1	none
Cc1cc(N2CCN(C(c3ccccc3)c3ccccc3)CC2)n2ncnc2n1	none
OC(c1ccccn1)c1c[nH]c2ccccc12 (stereo unspecified)	F-actin modifier 67
